RE007 growth inh: less growth of the S. pombe RE007 Vpr strain; Potency, µM (series often up to 92.2 µM), for the others: at the top dose activity change, negative = less growth, hits mostly inhibitors; S. pombe RE007 Vpr strain, BacTiter-Glo ATP luminescence, 24 h; hit rate 0.21% among 360,000; active means well fitted falling curve with a large enough effect; inconclusive means small, poorly fitted or top-dose-only effect; inactive means no such curve, though single readings can be large or run the other way; further: nearly all actives have a fitted effect of over 50% in size
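Fission yeast strain RE007, carrying one chromosomally integrated HIV-1 vpr copy, was seeded at OD 0.01 in PMG+AL medium with 23 nL pinned compound. After 24 h at 30 °C and 99% humidity, viability was read by BacTiter-Glo luminescence.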
AmpC inh no detg: AmpC beta-lactamase inhibition without detergent. hit rate 0.52% among 330,000. AmpC nitrocefin hydrolysis, absorbance 480 nm, 0.0001% Triton. P00811. Potency, µM (doses to about 57.1 µM), inactives show at the top dose activity change, negative = inhibition, hits mostly inhibitors;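 further: plate controls were no compound for no effect and no enzyme for full effect; nearly all actives have a fitted effect of over 20% in size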
Target sequence (P00811 whole entry, looked up): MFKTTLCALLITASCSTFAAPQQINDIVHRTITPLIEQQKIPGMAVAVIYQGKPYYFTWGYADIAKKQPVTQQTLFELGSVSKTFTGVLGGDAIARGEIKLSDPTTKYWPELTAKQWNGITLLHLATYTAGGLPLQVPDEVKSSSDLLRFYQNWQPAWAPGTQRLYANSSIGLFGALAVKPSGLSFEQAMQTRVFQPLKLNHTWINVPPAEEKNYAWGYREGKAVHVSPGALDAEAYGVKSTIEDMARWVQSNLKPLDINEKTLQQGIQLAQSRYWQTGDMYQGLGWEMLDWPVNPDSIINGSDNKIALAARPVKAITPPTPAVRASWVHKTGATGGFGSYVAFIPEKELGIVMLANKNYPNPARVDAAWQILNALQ
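AmpC (5.3 nM in the dispensed reagent) in 20 mM phosphate pH 7.0 with 0.01% (detergent screen) or 0.0001% Triton X-100 was preincubated with compounds for 15 min at room temperature. Nitrocefin was then added from an 800 uM solution, and hydrolysis was followed at 480 nm.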
Giardia FBPA inh: inhibitors of Giardia lamblia fructose-1,6-bisphosphate aldolase; A8B2U2; purified Giardia FBPA; Potency, µM (top dose mostly 59.6 µM), without a hit: at the highest dose activity, negative = inhibition, most hits filed as inhibitors; hit rate 0.71% among 290,000; AID 2451; further: nearly all actives have a fitted effect of over 55% in size
Target sequence (A8B2U2 whole entry, looked up): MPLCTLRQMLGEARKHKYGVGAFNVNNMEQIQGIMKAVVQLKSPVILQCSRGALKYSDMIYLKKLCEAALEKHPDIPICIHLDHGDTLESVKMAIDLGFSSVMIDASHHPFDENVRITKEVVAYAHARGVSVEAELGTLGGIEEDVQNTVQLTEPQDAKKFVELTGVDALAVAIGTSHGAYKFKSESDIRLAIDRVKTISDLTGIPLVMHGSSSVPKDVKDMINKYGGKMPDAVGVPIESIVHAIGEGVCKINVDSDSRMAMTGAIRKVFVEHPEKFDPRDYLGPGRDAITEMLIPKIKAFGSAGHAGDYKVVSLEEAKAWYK
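Giardia FBPA (40 nM reagent) was preincubated 10 min at RT with compound (up to 57.5 uM final), then substrate plus GAPDH/TPI/NAD/arsenate coupling system with diaphorase/resazurin was added; resorufin fluorescence (525/598 nm) was read after 20 min.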
AmpC inh detg: inhibitors of E. coli AmpC beta-lactamase with detergent; P00811; AmpC hydrolysis of nitrocefin, absorbance 480 nm, 0.01% Triton; Potency, µM (top dose mostly 114 µM), for the others: top-dose activity change, negative = inhibition, hits mostly inhibitors; hit rate 0.041% among 370,000; AID 485294;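 further: 0% = no-compound wells and -100% = no-enzyme wells; nearly all actives have a fitted effect of over 25% in size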
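AmpC (5.3 nM in the dispensed reagent) in 20 mM phosphate pH 7.0 with 0.01% (detergent screen) or 0.0001% Triton X-100 was preincubated with compounds for 15 min at room temperature. Nitrocefin was then added from an 800 uM solution, and hydrolysis was followed at 480 nm.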
Sm TGR inh: inhibitors of Schistosoma mansoni thioredoxin glutathione reductase; AID 485364; hit rate 3% among 360,000; purified TGR, DTNB reduction, TNB absorbance 405 nm; Potency, µM (titrated, usually from 114 µM), for inactives: top-dose activity change, negative = inhibition, hits mostly inhibitors; further: nearly all actives have a fitted effect of over 60% in size
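First, TGR (20 nM dispensed) and NADPH were mixed with compound. Second, a 15 min room-temperature incubation followed. Third, further NADPH and then DTNB were added to start the reaction. Finally, TNB absorbance was monitored kinetically.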
Numbers without * were called inactive; ? = inconclusive; . = not tested or not shown; [ ] = remark or other dose. Sampled rows, rich in hits. Any-hit rate of the full collection: about 3.4%. Unless noted, the call rests on the fitted dose curve; in most records, active means well fitted curve in the direction sought with a large enough effect; inconclusive means small, poorly fitted or top-dose-only effect, or another doubt; inactive means no such curve, though single readings can be large; an effect the other way counts as inactive or inconclusive. Unless noted, on the % scale 0 is the no-effect control and ±100 the full control effect; potency means the concentration at half of the fitted maximal effect.

SMILES	RE007 growth inh	AmpC inh no detg	Giardia FBPA inh	AmpC inh detg	Sm TGR inh
COc1ccc(-c2nc(S(=O)(=O)c3ccc(C)cc3)c(N3CCCC3)o2)cc1	-1%	-5%	-10%	?	2µM*
Cc1cccc(C(=O)c2c(N)sc3c2CCCC3)c1	0%	-25%	-18%	-2%	?
CSc1nsc(SC)c1C(=O)NC(=O)Nc1cccnc1	1%	-24%	-3%	5%	8%
COc1ccc2nc(NC(=O)CSCc3c(C)noc3C)sc2c1	1%	25µM*	.	?	3%
COc1ccc(NC(=O)CCS(=O)(=O)c2nc(-c3cccs3)cc(C(F)(F)F)n2)cc1OC	.	.	.	5%	40µM*
CCOc1cccc(N2C(=O)CC(N3CCC(C(N)=O)(N4CCCCC4)CC3)C2=O)c1 (centres undefined)	0%	-13%	4%	?	45µM*
Fc1ccc(C2=CC(c3ccc(Br)o3)n3ncnc3N2)cc1 (centres undefined)	?	-49%	7%	-8%	20µM*
CCN1CCN(C(=O)/C=C/c2ccc(C)o2)CC1	-29%	7%	-18%	?	?
CC1=C(n2nnc([N+](=O)[O-])n2)C(c2cccnc2)C(C#N)=C(N)O1 (centres undefined)	4%	-22%	5µM*	-11%	?
Cc1ccc(NC(=S)Nc2ccc(S(=O)(=O)N3CCOCC3)cc2)cc1S(=O)(=O)N1CCOCC1	50%	-55%	0%	-8%	16µM*
Cc1ccc(S(=O)(=O)N2CCN(C(=O)C(F)(F)F)C2c2ccc(N(C)C)cc2)cc1 (centres undefined)	-16%	-2%	.	-3%	9%
CN1CCN(C(=O)c2cccn(Cc3ccc(C(F)(F)F)cc3)c2=O)CC1	0%	-2%	4%	4%	-6%
O=C(c1ccc(CS(=O)(=O)c2ccccc2)o1)N1CCC2(CC1)OCCO2	-8%	-2%	-4%	-12%	22µM*
COc1ccc(-c2c3c([nH]c(=S)c2C#N)CCC3)cc1	9%	-55%	?	?	45µM*
O=C(O)c1cccc(NC(=O)c2cn(-c3ccccc3)nc2-c2ccc([N+](=O)[O-])cc2)c1	-1%	-29%	7%	0%	0%
O=C(CCc1c[nH]c2ccccc12)N=Nc1c(O)[nH]c2ccccc12	1%	32µM*	1%	-6%	-2%
C/C(=C\C(=O)c1ccc(Br)cc1)NNC(=O)c1ccc(O)cc1	5%	-29%	4%	1%	?
COc1cccc(Cn2c(CNC(=O)c3cc([N+](=O)[O-])ccc3Cl)nc3cccnc32)c1	.	.	.	-3%	-10%
COc1ccc2ccc3c(c2c1)N=CC1(O3)N(C)c2ccccc2C1(C)C (centres undefined)	0%	-42%	?	?	22µM*
Cc1ccc(CN2CCNC(=O)C2CC(=O)N(C)C(C2CC2)C2CC2)o1 (centres undefined)	-12%	26%	-5%	9%	25µM*
CNC(=O)COC(=O)c1ccccc1C(=O)c1ccc(Cl)c([N+](=O)[O-])c1	0%	150%	-12%	?	35µM*
Cc1cc(O)c(C(C)C)cc1N=Cc1ccccc1O	11%	-17%	3.5µM*	-15%	4µM*
COc1ccc(NC(=O)C2CCCN(c3ncnc4onc(-c5ccc(F)cc5)c34)C2)cc1 (centres undefined)	-2%	3%	8%	1%	2%
Cc1cc(C)c(C(=O)/C=C/c2ccco2)c(=O)[nH]1	13%	-16%	?	1%	?
CCOc1ccc(S(=O)(=O)N(C)c2ccc(OCC(=O)N3CCOCC3)cc2)cc1	-9%	30%	1%	-4%	3%
SMILES	RE007 growth inh	AmpC inh no detg	Giardia FBPA inh	AmpC inh detg	Sm TGR inh
CCOc1cc(/C=C/c2nc3cc(C)c(C)cc3s2)ccc1OCC(=O)N1CCOCC1	1%	195%	-4%	-3%	3%
O=C(COC(=O)/C=C/c1ccc2ccccc2n1)NNC(=O)c1ccccc1	-9%	.	.	.	.
CN(C)CCCNC(=O)CC(c1ccc(F)cc1)c1ccco1 (centres undefined)	5%	-12%	0%	?	-13%
COc1ccc(NC(=S)Nc2ccc3nc(C)c(C)nc3c2)cc1	-2%	-15%	?	-4%	22µM*
COc1ccc(N2CCN(C(=O)c3ccc4c(c3)NC(=O)C(CSCc3ccc(C)cc3)N4)CC2)cc1 (centres undefined)	.	1%	-14%	-5%	?
O[C@H]1COC2C1OC[C@@H]2O (some centres undefined)	-12%[18.4 µM]	-4%	8%	?	-12%
CCN1CCN(CCCN(Cc2ccco2)C(=S)Nc2ccc(C)c(Cl)c2)CC1	-19%	72%	0%	0%	2%
O=C(C1=C[C@H](c2ccccc2)C[C@H](OCCCCO)O1)N1CCN(Cc2ccccc2)CC1	4%	142%	-8%	7%	0%
Cc1nc2cc(-n3ccc(=O)cc3)ccc2n1-c1ccccc1	-2%	-6%	3%	-3%	-12%
CCOC(=O)c1cnc(Nc2nc3ccccc3o2)nc1CN1CCN(C)CC1	-6%	-7%	-14%	-4%	50µM*
CCC(C)NC(=O)CCSc1nc(-c2ccc(OC)cc2)cc(C(F)(F)F)n1 (centres undefined)	.	.	.	23%	8%
Cc1cc2cc(CN(Cc3ccco3)S(=O)(=O)c3c(C)ccc4nsnc34)c(=O)[nH]c2cc1C	-5%	-14%	-8%	-5%	45µM*
c1ccc(Nc2cccc(Nc3ccccc3)c2)cc1	?	-20%	-4%	3%	35µM*
COc1ccc(-c2cccc(NC(=O)c3ccco3)c2)nn1	-19%	?	.	5%	-33%
CN(C1CCCCC1)C(CNS(=O)(=O)c1ccc(Cl)cc1)c1ccccc1 (centres undefined)	4%	-14%	9%	-6%	7%
CCCSC1=N/C(=C\C=C\c2ccco2)C(=O)S1	-12%	-13%	?	-7%	32µM*
Cc1c(C(=O)NC2CCCCC2C)oc2ccccc12 (centres undefined)	-7%	-1%	.	0%	0.56µM*
COc1ccc(S(=O)(=O)Nc2cc(SCC(=O)O)c(O)c3ccccc23)cc1	-26%	-35%	7.9µM*	-6%	3.5µM*
O=C(NC1CCCCCC1)c1ccc([N+](=O)[O-])s1	45µM*	-25%	.	0%	-4%
CCOc1ccccc1CNc1ccc(O)cc1	-11%	-58%	11µM*	-4%	.
CCOCCCNS(=O)(=O)c1ccc(OC)c(Cl)c1Cl	7%	10%	0%	?	-20%
COc1cc(OC)cc(-c2nnc(NC(=O)CCS(=O)(=O)c3ccc(F)cc3)o2)c1	0%	-6%	.	10%	?

Screens: PubChem BioAssay, National Center for Advancing Translational Sciences (NCATS)
